The values below come from PubChem BioAssay (NCATS).

“And” between values parts separate entries of the source, which are not always exact repeats. Identical values can stand only once. Inconclusive results are not listed. The source made the active and inactive calls. Unless noted, calls follow the shape of the dose curve; as a rule, active = well fitted curve in the direction sought with a large enough effect; inconclusive = small, poorly fitted or top-dose-only effect, or another doubt; inactive = no such curve, though single readings can be large; an effect the other way counts as inactive or inconclusive.

A short description of experiment [1]: P-glycoprotein substrates identified in KB-8-5-11 adenocarcinoma cell line, qHTS therapeutic library screen (AID 1346987). Also: nearly all actives have a fitted effect of over 65% in size. Also: potency is read from the fitted curve at half-maximal effect. The method in brief:
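Steps: plate 500 KB-8-5-11 cells/well in DMEM + 10% FCS (colchicine removed); pin compounds in dose-response; incubate 72 h, 37 degree C, 5% CO2; add CellTiter-Glo, 5 min; read luminescence.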

The nature of experiment [2]: Drug repurposing screens with cells derived from glioblastoma tumor samples (AID 1345199). Also: nearly all actives have a fitted effect of over 40% in size. Also: potency is read from the fitted curve at half-maximal effect. As to activity, negative = cell killing: % is scaled to controls: 0 for no effect and ±100 for the full control effect. Particulars: GBM patient neurospheres viability, ATP luminescence, 48 h. In a few lines: (§1)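 Four patient lines of CD133+ GBM neurospheres were screened at several concentrations; hits were retested in those lines plus three slower-growing GBM lines, using 48-hour treatment and ATP-based viability.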

Experiment [3] is described as follows: P-glycoprotein substrates identified in KB-3-1 adenocarcinoma cell line, qHTS therapeutic library screen (AID 1346986). Also: nearly all actives have a fitted effect of over 60% in size.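 Also: potency is read from the fitted curve at half-maximal effect; potency is for cytotoxicity meaning loss of cell viability.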 The method in brief:
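Resistance attributable to P-gp was assessed by comparing AC50 in KB-8-5-11 with parental KB-3-1 and by tariquidar reversal. Cells were exposed 72 h and viability read by CellTiter-Glo.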

The subject of experiment [4] is Zika virus NS2B-NS3 protease. In words: Primary screen GU AMC qHTS for Zika virus inhibitors (AID 1347154). Also: potency is read from the fitted curve at half-maximal effect; nearly all actives have a fitted effect of over 70% in size. In a few lines: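 Unlinked Zika NS2B hydrophilic domain/NS3 protease domain noncovalent complex (25 nM final) in 10 mM Tris-HCl pH 8.0, 0.01% Tween 20, with AMC peptide substrate. Fluorescence (ex 340, em 450 nm) change over 15 min, room temperature; percent inhibition fitted to 4-parameter Hill equation.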

A short description of experiment [5]: Counterscreen qHTS for small molecule stabilizers of the endoplasmic reticulum resident proteome: GLuc-NoTag assay (AID 1508627).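 Also: SH-SY5Y cells given compound then 100 nM thapsigargin to empty ER calcium; 0% = thapsigargin alone and -100% = DMSO vehicle control.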 The method in brief:
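SH-SY5Y cells stably expressing constitutively secreted GLuc (no SERCaMP tag) were pre-incubated 5 h, treated with compound for 19 h, then 100 nM thapsigargin for 4 h at 37C; medium GLuc read by coelenterazine luminescence.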

Experiment [6] in a line: Primary qHTS for inhibitors of nuclear receptor binding SET domain protein 2 (NSD2) in an isogenic RCH-ACV NSD2 p.E1099K mutant (9B) (AID 1645876). Also: nearly all actives have a fitted effect of over 70% in size. Also: potency is read from the fitted curve at half-maximal effect.
The nature of experiment [7]: Primary qHTS for inhibitors of nuclear receptor binding SET domain protein 2 (NSD2) in an RCH-ACV wild type WT cells (2C) (AID 1645877). Also: nearly all actives have a fitted effect of over 70% in size. Also: potency is read from the fitted curve at half-maximal effect.
Experiment [8] deals with Glutathione peroxidase 1 (Homo sapiens) (UniProt P07203). In words: Primary qHTS Assay for Inhibitors of Recombinant Selenoprotein Glutathione Peroxidase 1 (GPX1) (AID 1845191). Also: % is scaled to controls: 0 for no effect and ±100 for the full control effect; nearly all actives have a fitted effect of over 65% in size. In a few lines:
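Recombinant GPX1 (10 nM final) was preincubated with compound for 30 min at room temperature, then reacted with 1 mM GSH, 0.5 mM CHP, 0.5 mM NADPH and 100 nM glutathione reductase; NADPH fluorescence (340/450 nm) was read at 0 and 15 min.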

The nature of experiment [9]: qHTS to identify inhibitors of the type 1 interferon - major histocompatibility complex class I in skeletal muscle: primary screen against the NCATS Mechanism Interrogation Plate v5.0 (MIPE) Libary (AID 1347411). Also: potency is read from the fitted curve at half-maximal effect; nearly all actives have a fitted effect of over 65% in size. The method in brief: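 Luminescence from HiBiT-tagged endogenous HLA-B*08:01 served as the MHC class I read-out. CRISPR-engineered C25cl48 human myoblasts received 4.0 ng/ml IFN-beta plus compound for 24 hrs, with an 11-point, 1:3 series topping at 46 uM final.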

Experiment [10] deals with Phospholipid hydroperoxide glutathione peroxidase GPX4 (Homo sapiens) (UniProt P36969). In words: Primary qHTS Assay for Inhibitors of Recombinant Selenoprotein Glutathione Peroxidase 4 (GPX4) (AID 1845192). Also: % is scaled to controls: 0 for no effect and ±100 for the full control effect; nearly all actives have a fitted effect of over 65% in size. The conditions noted are these: outcome: dose series up to 50 µM unless noted. The method in brief:
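GR-coupled readout: 100 nM GR, 1 mM GSH, 0.5 mM NADPH; NADPH fluorescence (ex 340/em 450 nm) read at t=0 and after 15 min RT. GPX4 200 nM, preincubated 30 min with compound; substrate 0.5 mM CHP.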

The nature of experiment [11]: qHTS drug screen for cell cycle checkpoint inhibitors in PARPi-resistant BRCA-mutant ovarian cancer cell lines. (AID 1963452; calls by dose curve). The conditions noted are these: PEO1/OlaR viability, CellTiter-Glo luminescence, 96 h, stronger effect = lower value. In a few lines: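 PEO1, PEO4 and PEO1/OlaR ovarian cancer cells, 600 per well, exposed 96 h at 37C to a dilution series. Viability read by CellTiter-Glo luminescence, normalized to DMSO and empty wells; activity summarized as Z-AUC.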

A short description of experiment [12]: qHTS assay to identify inhibitors of the type 1 interferon - major histocompatibility complex class I in skeletal muscle: Counter screen cell viability and HiBit confirmation (AID 1347412). Also: potency is read from the fitted curve at half-maximal effect; nearly all actives have a fitted effect of over 60% in size. The conditions noted are these: iHSKM muscle cells + IFN-b, HiBiT or CellTiter-Glo, 24 h; HiBiT. In a few lines:
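Myoblasts (C25cl48, HLA-B HiBiT) seeded in medium without dexamethasone, IFN-b 4 ng/ml added except unstimulated columns; 1 hr later compounds pinned (12-pt 1:3, top 46 uM final). Incubated 24 hrs, lysed 10 min, luminescence measured.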

Experiment [13] addresses Luciferin 4-monooxygenase (Photinus pyralis) (UniProt P08659). In words: Biochemical firefly luciferase enzyme assay for NPC (AID 624030).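 Also: purified P. pyralis luciferase at 10 nM with luciferin and ATP substrate; 0% = DMSO and -100% = full luciferase inhibition by PTC124 control; nearly all actives have a fitted effect of over 70% in size.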 The method in brief:
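Counter-screen for direct inhibition of the luciferase enzyme by approved-drug library compounds, run at 10 nM enzyme in 50 mM Tris acetate (final). Luminescence was read within 5 min of enzyme-buffer addition and normalized to PTC124 versus DMSO (0%).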

A further experiment relates to astro. In words: Drug repurposing screens with cells derived from glioblastoma tumor samples (AID 1345199). Also: nearly all actives have a fitted effect of over 40% in size. Also: potency is read from the fitted curve at half-maximal effect. As to activity, negative = cell killing: % is scaled to controls: 0 for no effect and ±100 for the full control effect. The conditions noted are these: viability, ATP luminescence, 48 h; series mostly up to 45.9 µM. In a few lines:
as §1

For experiment [14], the target named is Rap guanine nucleotide exchange factor 3 (Homo sapiens) (UniProt O95398). In words: Confirmatory qHTS for agonist of cAMP-regulated guanine nucleotide exchange factor 3 (EPAC1) (AID 1645881).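 Also: EPAC1 catalysed release of BODIPY-GDP from Rap1B seen as fluorescence loss; 100% = effect of cAMP agonist control; nearly all actives have a fitted effect of over 75% in size.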
Experiment [15] deals with Rap guanine nucleotide exchange factor 4 (Homo sapiens) (UniProt Q8WZA2). In words: Confirmatory qHTS for agonist of cAMP-regulated guanine nucleotide exchange factor 4 (EPAC2) (AID 1645884).
For experiment [16] the target is unchanged. In words: Confirmatory qHTS for antagonist of cAMP-regulated guanine nucleotide exchange factor 4 (EPAC2) (AID 1645885). Also: potency is read from the fitted curve at half-maximal effect; nearly all actives have a fitted effect of over 25% in size.
The target in experiment [17] is Cytochrome P450 2D6 (Homo sapiens) (UniProt P10635). In words: Cytochrome P450 family 2 subfamily D member 6 (CYP2D6) small molecule antagonists: luciferase biochemical (cell-free) qHTS assay (AID 1645840; active = well fitted curve in the direction sought with a large enough effect in the repeat runs; an effect the other way counts as inactive or inconclusive; also: potency is read from the fitted curve at half-maximal effect; nearly all actives have a fitted effect of over 55% in size). In a few lines: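 P450-Glo luminescent screen: recombinant CYP2D6 enzyme–proluciferin substrate mix preincubated with compound 10 min at room temperature, then NADPH regeneration added for 1 h at room temperature. Detection reagent added for 20 min; luciferin light read as relative luminescence units.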

Experiment [18] deals with Cytochrome P450 2C9 (Homo sapiens) (UniProt P11712). In words: Cytochrome P450 family 2 subfamily C member 9 (CYP2C9) small molecule antagonists: luciferase biochemical (cell-free) qHTS assay (AID 1645842; active = well fitted curve in the direction sought with a large enough effect in the repeat runs; an effect the other way counts as inactive or inconclusive; also: % is scaled to controls: 0 for no effect and ±100 for the full control effect; nearly all actives have a fitted effect of over 55% in size). In a few lines: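 Luminescence, after 20 min with luciferin detection reagent, reflected CYP2C9 turnover during a 1 h NADPH-driven reaction at 37C. Enzyme-substrate mix contained 0.4% bovine serum albumin and was preincubated with compound 10 min at room temperature.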

Where [19] appears, read: at 45.9 µM (top of the series), tumour line B.
The mark [20] stands for this setting: at 45.9 µM (top of the series), tumour line D.
Setting [21] is: at 46.1 µM (top of the series), tumour line C.

Luciferin 4-monooxygenase (Photinus pyralis), sequence (P08659 whole entry, looked up): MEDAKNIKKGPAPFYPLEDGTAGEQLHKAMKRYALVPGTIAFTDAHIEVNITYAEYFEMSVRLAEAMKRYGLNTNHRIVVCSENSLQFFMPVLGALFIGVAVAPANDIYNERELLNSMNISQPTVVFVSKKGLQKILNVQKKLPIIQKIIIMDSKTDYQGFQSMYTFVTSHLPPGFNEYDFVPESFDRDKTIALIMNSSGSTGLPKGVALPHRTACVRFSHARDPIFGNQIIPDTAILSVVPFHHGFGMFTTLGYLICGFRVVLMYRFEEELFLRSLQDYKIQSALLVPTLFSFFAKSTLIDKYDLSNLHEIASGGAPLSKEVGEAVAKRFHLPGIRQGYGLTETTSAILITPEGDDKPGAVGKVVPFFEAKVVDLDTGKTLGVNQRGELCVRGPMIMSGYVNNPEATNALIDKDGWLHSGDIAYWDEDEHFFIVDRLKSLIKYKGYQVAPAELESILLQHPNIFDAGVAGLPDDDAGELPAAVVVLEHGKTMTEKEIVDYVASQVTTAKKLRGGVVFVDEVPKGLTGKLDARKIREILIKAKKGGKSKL
Glutathione peroxidase 1 (Homo sapiens), sequence (P07203 whole entry, looked up): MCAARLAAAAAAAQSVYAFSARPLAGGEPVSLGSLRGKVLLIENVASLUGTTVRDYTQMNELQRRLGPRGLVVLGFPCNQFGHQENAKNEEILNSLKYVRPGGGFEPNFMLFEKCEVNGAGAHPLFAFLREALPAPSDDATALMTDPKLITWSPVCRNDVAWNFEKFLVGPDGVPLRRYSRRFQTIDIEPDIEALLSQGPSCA
Rap guanine nucleotide exchange factor 4 (Homo sapiens), sequence (Q8WZA2 whole entry, looked up): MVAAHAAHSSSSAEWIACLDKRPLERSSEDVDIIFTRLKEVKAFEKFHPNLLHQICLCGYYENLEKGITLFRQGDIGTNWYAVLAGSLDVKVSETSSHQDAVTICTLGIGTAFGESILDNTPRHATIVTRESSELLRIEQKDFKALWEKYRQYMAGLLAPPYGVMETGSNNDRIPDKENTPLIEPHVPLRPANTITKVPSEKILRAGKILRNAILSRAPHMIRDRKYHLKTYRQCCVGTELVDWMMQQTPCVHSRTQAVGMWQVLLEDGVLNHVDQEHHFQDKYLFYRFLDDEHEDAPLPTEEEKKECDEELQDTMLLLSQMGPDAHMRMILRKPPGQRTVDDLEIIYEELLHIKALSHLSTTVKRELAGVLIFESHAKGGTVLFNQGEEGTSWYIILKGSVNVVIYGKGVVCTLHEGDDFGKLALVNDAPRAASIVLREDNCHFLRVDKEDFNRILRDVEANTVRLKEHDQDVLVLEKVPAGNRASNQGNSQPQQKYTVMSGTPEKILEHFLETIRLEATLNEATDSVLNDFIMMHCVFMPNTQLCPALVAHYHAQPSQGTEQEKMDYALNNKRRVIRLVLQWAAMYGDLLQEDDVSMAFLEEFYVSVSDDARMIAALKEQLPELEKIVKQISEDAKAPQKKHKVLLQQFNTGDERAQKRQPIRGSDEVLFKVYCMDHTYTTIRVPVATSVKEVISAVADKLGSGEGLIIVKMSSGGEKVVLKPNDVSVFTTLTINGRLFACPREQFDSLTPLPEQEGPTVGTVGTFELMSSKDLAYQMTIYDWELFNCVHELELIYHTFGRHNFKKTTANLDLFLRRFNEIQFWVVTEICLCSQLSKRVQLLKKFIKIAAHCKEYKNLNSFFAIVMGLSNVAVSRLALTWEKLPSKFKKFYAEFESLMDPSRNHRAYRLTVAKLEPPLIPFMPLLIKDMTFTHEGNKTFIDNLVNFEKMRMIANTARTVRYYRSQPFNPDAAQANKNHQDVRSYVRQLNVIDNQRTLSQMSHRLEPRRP
Cytochrome P450 2C9 (Homo sapiens), sequence (P11712 whole entry, looked up): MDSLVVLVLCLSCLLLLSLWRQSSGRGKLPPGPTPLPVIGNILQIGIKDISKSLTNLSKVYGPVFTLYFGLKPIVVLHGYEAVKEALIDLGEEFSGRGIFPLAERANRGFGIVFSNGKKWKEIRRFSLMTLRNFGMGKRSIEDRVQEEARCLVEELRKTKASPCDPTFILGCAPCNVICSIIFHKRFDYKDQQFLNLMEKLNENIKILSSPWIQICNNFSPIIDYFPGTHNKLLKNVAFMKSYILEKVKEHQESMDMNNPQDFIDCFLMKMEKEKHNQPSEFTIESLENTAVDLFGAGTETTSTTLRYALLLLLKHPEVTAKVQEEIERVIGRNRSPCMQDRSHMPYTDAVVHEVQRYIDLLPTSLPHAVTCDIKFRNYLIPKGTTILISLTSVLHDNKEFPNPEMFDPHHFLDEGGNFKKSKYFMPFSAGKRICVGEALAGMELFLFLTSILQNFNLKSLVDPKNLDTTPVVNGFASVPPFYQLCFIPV
Phospholipid hydroperoxide glutathione peroxidase GPX4 (Homo sapiens), sequence (P36969 whole entry, looked up): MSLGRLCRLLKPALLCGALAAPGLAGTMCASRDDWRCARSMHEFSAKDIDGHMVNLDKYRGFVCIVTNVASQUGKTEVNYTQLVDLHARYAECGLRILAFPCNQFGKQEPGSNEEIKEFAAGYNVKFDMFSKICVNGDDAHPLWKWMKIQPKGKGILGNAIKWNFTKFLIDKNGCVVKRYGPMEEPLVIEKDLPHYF
Cytochrome P450 2D6 (Homo sapiens), sequence (P10635 whole entry, looked up): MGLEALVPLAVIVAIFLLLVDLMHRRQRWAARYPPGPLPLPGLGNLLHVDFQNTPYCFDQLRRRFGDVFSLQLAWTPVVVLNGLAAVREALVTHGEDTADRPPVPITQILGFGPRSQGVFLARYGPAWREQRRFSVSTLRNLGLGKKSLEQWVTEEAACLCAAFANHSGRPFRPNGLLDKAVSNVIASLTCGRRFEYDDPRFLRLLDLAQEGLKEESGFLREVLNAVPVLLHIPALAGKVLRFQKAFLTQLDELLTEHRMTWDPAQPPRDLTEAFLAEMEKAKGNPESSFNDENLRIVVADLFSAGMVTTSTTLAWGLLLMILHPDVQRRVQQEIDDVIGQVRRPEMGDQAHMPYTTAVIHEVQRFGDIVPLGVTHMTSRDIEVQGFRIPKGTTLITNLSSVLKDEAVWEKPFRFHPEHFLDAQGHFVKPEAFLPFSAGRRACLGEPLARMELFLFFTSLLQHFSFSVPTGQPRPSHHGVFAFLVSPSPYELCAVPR
Rap guanine nucleotide exchange factor 3 (Homo sapiens), sequence (O95398 whole entry, looked up): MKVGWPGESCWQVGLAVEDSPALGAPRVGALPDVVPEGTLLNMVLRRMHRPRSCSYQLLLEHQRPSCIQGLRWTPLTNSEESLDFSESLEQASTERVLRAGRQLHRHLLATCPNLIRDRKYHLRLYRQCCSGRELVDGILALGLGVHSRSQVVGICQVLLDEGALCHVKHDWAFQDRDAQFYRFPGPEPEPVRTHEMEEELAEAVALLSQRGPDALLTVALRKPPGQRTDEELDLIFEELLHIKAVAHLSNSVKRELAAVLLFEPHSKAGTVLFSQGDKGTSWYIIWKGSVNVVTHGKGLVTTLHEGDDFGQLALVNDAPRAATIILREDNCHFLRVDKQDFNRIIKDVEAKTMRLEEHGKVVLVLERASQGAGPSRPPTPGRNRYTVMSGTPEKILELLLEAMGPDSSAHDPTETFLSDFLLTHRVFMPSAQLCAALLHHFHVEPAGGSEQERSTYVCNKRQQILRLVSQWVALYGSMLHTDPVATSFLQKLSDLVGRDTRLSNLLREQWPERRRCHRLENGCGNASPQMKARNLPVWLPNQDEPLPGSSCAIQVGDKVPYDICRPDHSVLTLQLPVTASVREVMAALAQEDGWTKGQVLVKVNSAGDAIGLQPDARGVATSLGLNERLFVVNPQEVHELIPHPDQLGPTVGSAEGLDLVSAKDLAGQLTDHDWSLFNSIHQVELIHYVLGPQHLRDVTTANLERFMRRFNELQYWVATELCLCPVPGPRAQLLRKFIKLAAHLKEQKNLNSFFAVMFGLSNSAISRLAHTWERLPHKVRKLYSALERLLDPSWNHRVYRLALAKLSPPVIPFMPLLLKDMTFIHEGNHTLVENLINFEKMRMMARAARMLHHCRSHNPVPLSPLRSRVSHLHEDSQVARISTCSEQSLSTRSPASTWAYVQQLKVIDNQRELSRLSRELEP

Regarding `COc1cc([C@@H]2c3cc4c(cc3C(O[C@@H]3O[C@@H]5CO[C@@H](C)O[C@H]5[C@H](O)[C@H]3O)C3COC(=O)[C@@H]32)OCO4)cc(OC)c1OP(=O)(O)O` (some centres not stated), the Potency was 18.4 µM (active) in experiment [1] and 15.8 µM (active) in experiment [2] (tumour line A). Further, the figures for the activity, negative = cell killing in [2] (setting [19]), in experiment [2] (setting [20]) and in [2] (setting [21]) were -18.7% (inactive), -17% (inactive) and -13.7% (inactive), respectively.
For the compound `O=c1[nH]ccc2c(S(=O)(=O)N3CCCNCC3)cccc12`, the Potency entry in experiment [3], in experiment [1], in experiment [5], in experiment [6], in experiment [7] and in [8] was “inactive” throughout. Also, in experiment [4], the Potency was 26.7 µM (active).
As for `COc1cc(OC)cc(N(CCNC(C)C)c2ccc3ncc(-c4cnn(C)c4)nc3c2)c1`, the Potency was 10.3 µM (active) in [3]; 18.4 µM (active) in experiment [1]; 13.1 µM (active) in [9]; 11.8 µM (active) in experiment [6]; 10.5 µM (active) in [7]; 17.6 µM (active) in experiment [12]. Also, the Potency entry in experiment [8] and in experiment [10] was “inactive” each time. Besides, the Z-AUC is -0.272 (inactive) in experiment [11], -0.0954 in experiment [11] (measured here: PEO1 parental Z-AUC) and -0.145 in experiment [11] (measured here: PEO4 Z-AUC).
In the case of `CCOC(=O)CN[C@@H](C(=O)N1CC[C@H]1C(=O)NCc1ccc(/C(N)=N/O)cc1)C1CCCCC1`, the Potency result (in experiment [13]; in experiment [8]; in the experiment on astro) was “inactive” throughout. Moreover, the activity, negative = cell killing in [2] (setting [19]) is -9.76% (inactive); in [2] (setting [20]) it was -14.5% (inactive); in [2] (at 46 µM (top of the series), tumour line A), -18.3% (inactive); in [2] (setting [21]), -15.2% (inactive).
As for `CCC(=O)O[C@H]1CC[C@H]2[C@@H]3CCc4cc(O)ccc4[C@H]3CC[C@]12C`, the outcome in experiment [14] and in experiment [15] was inactive. For the same compound, the Potency was 27.8 µM (active) in experiment [16] and 12.6 µM (active) with astro.
Turning to `NCCNCCN`, the Potency entry (in experiment [1]; with astro) was “inactive” in each case. For the same compound, the activity, negative = cell killing in experiment [2] (setting [19]) was -28% (inactive). For the same compound, in experiment [2] (tumour line A), the Potency is 28.2 µM (active).
With `N[C@@H](C(=O)N[C@@H]1C(=O)N2C(C(=O)O)=C(CSc3cn[nH]n3)CS[C@H]12)c1ccc(O)cc1`, the activity, negative = cell killing in experiment [2] (setting [19]) is -1.12% (inactive); in [2] (setting [20]), -13.1% (inactive); in experiment [2] (setting [21]), 10.5% (inactive). Further, the Potency entry in the experiment on astro is “inactive”.
With `CCCCCCCC[N+](C)(C)CCCCCCCC`, the Potency entry in experiment [13], in experiment [1] and in experiment [18] was “inactive” in each case. For the same compound, the Potency in experiment [17] was 0.674 µM (active); with astro, 20 µM (active) and 12.6 µM (active).
